Results taken from PubChem BioAssay.

The compounds below were run against Neurogenic locus notch homolog protein 3 (Homo sapiens) (UniProt Q9UM47) (assay: small molecules binding NOTCH3 protein – biochemical, 635/667 nm fluorescence, primary screen (AID 1096)). Conditions: small-molecule microarray, 635 nm fluorescence, higher = more signal.
Neurogenic locus notch homolog protein 3 (Homo sapiens), sequence (Q9UM47 whole entry, looked up): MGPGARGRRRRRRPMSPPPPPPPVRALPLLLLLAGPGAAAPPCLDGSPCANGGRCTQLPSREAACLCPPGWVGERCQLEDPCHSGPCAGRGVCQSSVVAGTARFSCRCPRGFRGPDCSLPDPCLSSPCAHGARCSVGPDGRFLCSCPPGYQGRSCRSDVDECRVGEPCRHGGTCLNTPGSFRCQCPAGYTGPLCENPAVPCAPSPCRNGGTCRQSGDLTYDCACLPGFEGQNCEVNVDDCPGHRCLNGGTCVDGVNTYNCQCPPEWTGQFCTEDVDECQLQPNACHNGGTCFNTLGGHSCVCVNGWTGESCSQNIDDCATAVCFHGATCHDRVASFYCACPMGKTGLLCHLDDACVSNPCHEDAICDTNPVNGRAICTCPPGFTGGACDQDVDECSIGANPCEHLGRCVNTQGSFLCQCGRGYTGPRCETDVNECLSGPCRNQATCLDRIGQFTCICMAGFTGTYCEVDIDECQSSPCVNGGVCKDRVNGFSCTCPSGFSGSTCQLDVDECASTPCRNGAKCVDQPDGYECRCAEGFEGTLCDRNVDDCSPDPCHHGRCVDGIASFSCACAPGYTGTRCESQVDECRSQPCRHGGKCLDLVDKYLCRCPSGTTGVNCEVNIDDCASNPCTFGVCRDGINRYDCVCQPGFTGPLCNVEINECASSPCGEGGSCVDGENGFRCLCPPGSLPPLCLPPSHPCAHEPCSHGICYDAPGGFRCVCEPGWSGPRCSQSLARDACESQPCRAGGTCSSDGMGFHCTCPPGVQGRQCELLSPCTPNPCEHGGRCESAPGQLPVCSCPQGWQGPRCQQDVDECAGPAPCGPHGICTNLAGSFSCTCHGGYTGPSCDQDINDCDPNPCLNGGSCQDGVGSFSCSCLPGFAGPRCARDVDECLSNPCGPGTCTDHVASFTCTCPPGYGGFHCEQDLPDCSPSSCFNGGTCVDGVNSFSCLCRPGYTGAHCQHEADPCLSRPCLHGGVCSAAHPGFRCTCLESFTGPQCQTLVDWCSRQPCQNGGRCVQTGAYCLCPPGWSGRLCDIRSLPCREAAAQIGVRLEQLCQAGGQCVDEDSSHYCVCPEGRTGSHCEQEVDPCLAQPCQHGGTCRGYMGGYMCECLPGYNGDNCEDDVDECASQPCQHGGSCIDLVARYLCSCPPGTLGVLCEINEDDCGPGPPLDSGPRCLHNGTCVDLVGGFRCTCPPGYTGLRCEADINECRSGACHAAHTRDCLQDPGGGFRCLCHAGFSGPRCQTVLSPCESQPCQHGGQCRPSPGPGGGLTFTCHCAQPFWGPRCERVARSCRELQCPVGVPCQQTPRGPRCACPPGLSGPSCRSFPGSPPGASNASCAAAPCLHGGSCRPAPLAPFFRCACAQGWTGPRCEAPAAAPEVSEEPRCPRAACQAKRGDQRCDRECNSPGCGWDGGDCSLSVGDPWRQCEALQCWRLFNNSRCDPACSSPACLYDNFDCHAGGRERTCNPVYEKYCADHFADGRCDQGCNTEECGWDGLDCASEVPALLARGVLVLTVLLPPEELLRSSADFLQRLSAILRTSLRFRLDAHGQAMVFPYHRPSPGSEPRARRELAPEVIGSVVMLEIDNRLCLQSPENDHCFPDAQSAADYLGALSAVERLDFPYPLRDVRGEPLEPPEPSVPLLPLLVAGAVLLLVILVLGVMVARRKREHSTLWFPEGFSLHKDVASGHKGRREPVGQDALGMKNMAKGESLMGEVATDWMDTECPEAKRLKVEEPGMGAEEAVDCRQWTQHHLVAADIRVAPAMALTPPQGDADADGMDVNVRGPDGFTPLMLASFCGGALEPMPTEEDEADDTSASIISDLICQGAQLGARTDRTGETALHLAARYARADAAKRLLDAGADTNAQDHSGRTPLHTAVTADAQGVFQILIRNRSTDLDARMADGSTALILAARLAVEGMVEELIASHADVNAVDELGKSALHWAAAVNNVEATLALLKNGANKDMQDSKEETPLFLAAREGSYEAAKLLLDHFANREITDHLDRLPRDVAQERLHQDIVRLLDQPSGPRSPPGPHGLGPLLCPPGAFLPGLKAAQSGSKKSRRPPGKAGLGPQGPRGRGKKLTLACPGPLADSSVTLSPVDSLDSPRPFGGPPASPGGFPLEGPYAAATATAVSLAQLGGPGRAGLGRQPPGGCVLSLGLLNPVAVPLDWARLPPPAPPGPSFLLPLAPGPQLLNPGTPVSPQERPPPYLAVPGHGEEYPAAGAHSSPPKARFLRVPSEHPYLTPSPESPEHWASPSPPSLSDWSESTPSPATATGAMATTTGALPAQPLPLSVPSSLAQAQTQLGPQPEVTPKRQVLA
Work on COCCOC(=O)N1C(=O)[C@@]2(c3cc(C#Cc4ccc(OC)cc4)ccc31)[C@H](C(=O)N1CCc3cc(OC)c(OC)cc3C1)[C@H]1C(=O)O[C@H](c3ccccc3)[C@H](c3ccccc3)N1[C@@H]2c1ccc(OCCO)cc1 yielded a composite z-score of 1.15. With O=c1c2ccc(Br)cc2nc(-c2ccccc2)n1Cc1cccc(O)c1 the composite z-score was 0.343. For Cc1ccc(S[C@]2(C(=O)NCCN3CCOCC3)CC(=O)N(C3Cc4ccccc4C3)[C@@H]2c2ccc(CO)cc2)cc1, the composite z-score was -0.521. C=CC[C@@]1(C(=O)NCCN2CCOCC2)N=C(c2ccc(OCCCO)cc2)O[C@@H]1c1ccccc1 was tested, and the composite z-score was 0.625. C[C@H]1NC(=O)C([C@@H](C)OCc2ccccc2)NC(=O)[C@@]23C(=O)N[C@@H](Cc4ccccc4)C2[C@H](C)[C@@]2(C)O[C@H]2C3/C=C/CC/C=C/CNC1=O (some centres not stated) was tested, and the composite z-score was -0.0089. Compound C/C=C/[C@@H](CCn1cc([C@H](O)c2ccccc2)nn1)[Si](C)(C)c1ccc(OC)cc1 has a composite z-score of -0.498. CCCC=C(CCC)[C@@H](NC(=O)Cc1ccccc1)c1ccc(C(=O)OC)cc1 showed a composite z-score of 0.505. For C=C(COC)/C(=C/C[C@@H](OC(=O)c1ccncc1)c1cccc(OCCO)c1)c1cc(C(=O)OC)ccc1OC, the composite z-score was 0.841. With COc1cc(NN2C(C(O)c3ccc(I)cc3)C=CC3C(=O)N(C)C(=O)C32)cc(OC)c1OC (configuration not stated) the composite z-score was -0.325. Compound COCCCNC(=O)[C@@]1(Cc2ccccc2CN=[N+]=[N-])N=C(c2ccc(OCCCO)cc2)O[C@H]1c1ccccc1N=[N+]=[N-] has a composite z-score of 0.671. Work on O=C(CS)NCCCCCNC(=O)[C@@H]1C[C@@H]2C(=O)N3CCC[C@H]3C(=O)N2[C@@H]1c1ccc(O)cc1 yielded a composite z-score of 0.164. With Cc1cc(C)c(C(O)C2C=CC3C(=O)N(c4ccccc4)C(=O)C3N2Nc2ccc([N+](=O)[O-])cc2)c(C)c1 (configuration not stated) the composite z-score was 1.02. C=C[C@H](C)[C@H](OC(=O)Nc1ccc(SC)cc1)c1ccc(O)c2ccccc12 was tested, and the composite z-score was -0.673. COC(=O)C(CC#Cc1ccc2c(c1)[C@]1(C(=O)N2)[C@H](C(=O)N2CCc3cc(OC)c(OC)cc3C2)[C@H]2C(=O)O[C@H](c3ccccc3)[C@H](c3ccccc3)N2[C@@H]1c1ccc(OCCO)cc1)C(=O)OC showed a composite z-score of 1.07. With COC(=O)[C@@]1(Cc2ccc(OC)cc2)[C@H]2c3cc(C(=O)N4CCCC4)n(CCc4ccc(O)c(OC)c4)c3C[C@H]2CN1C(=O)c1ccccc1 the composite z-score was -0.56. O=C1N(CCS(=O)(=O)c2ccccc2)Cc2ccccc2C[C@@]12COC(c1ccc(OCCCO)cc1)=N2 gave a composite z-score of 1.04. For CC(C)C[C@H]1NC(=O)[C@H](C)NC(=O)[C@@]23C(=O)N[C@@H](Cc4ccccc4)C2[C@H](C)[C@@]2(C)O[C@H]2C3/C=C/C/C=C\CNC1=O (some centres not stated), the composite z-score was 0.0715. In the case of COc1ccc([Si](C)(C)[C@H]2[C@H](CC(=O)N3CCC[C@H]3CO)O[C@@]3(C(=O)N(Cc4ccc(N5C(=O)c6cccc7cccc5c67)cc4)c4ccccc43)[C@@H]2C)cc1, the composite z-score is reported as 1.13. COc1cccc(C)c1NC(=O)O[C@H]1[C@H](OC(=O)Nc2ccccc2)[C@H](OC(=O)Nc2ccccc2)[C@@H](OC)O[C@@H]1CO gave a composite z-score of 0.93. For C=CCC(OC(C)=O)[C@@H]1[C@@H](N(Cc2ccc(-c3ccccc3)cc2)C(=O)c2cccc3ccccc23)c2cc(OCCCO)ccc2N1C(=O)c1ccc2ccccc2n1 (some centres not stated), the composite z-score was 0.336. Compound O=C1O[C@H](c2ccccc2)[C@H](c2ccccc2)N2[C@H]1[C@@H](C(=O)N1CCN(c3ncccn3)CC1)[C@]1(C(=O)Nc3ccc(C#CCCO)cc31)[C@H]2c1ccc(OCCO)cc1 has a composite z-score of 1.1. For COC(=O)[C@@]1(Cc2ccccc2N=[N+]=[N-])N=C(c2ccc(OCCCO)cc2)O[C@H]1c1ccccc1, the composite z-score was 0.94.
